Source: the supplement of paper PMC7156485

Legend:
Conditions in all cases: concentration: 10 µM; 24 h
HCC1569 [1] = test: cell number relative to DMSO (% of DMSO); higher = more cells (less growth inhibition / toxicity)
Outline: (§1)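 HCC1569 and TDF cells (800 per well, 384-well plates, RPMI with 10% FBS) were treated with compounds at 10 µM for 24 h at 37 °C, in triplicate. Cells were fixed in 3.7% formaldehyde and stained with a rabbit anti-H1.0 antibody, an AlexaFluor 647 secondary and DAPI; six fields per well were imaged at ×10. H1.0 nuclear intensity or cell number is expressed as percent of the plate DMSO control, taking the median of replicates. HCC1569 values were smoothed for positional effects.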

TDF [2] = test: as above
Outline: as §1

TDF [3] = test: H1.0 immunofluorescence intensity relative to DMSO (% of DMSO); higher = stronger H1.0 induction, active = 120 or more
Outline: as §1

HCC1569 [4] = test: H1.0 immunofluorescence intensity relative to DMSO (% of DMSO); higher = stronger H1.0 induction, active = 140 or more
Outline: as §1
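Throughout, for H1.0 immunofluorescence intensity relative to DMSO: TDF is a line of transformed human dermal fibroblasts of mesenchymal origin.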
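Throughout, for cell number relative to DMSO: TDF denotes transformed human dermal fibroblasts of mesenchymal origin.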

SMILES	cell number (HCC1569 [1])	cell number (TDF [2])	H1.0 immunofluorescence intensity (TDF [3])	H1.0 immunofluorescence intensity (HCC1569 [4])
OCC1OC(n2cnc3c(NC4CCCC4)nc(Cl)nc32)C(O)C1O (configuration not stated) [2-Chloro-N6-cyclopentyladenosine]	109	104	89.3 (inactive)	80.9 (inactive)
Cc1c(C)c2c(c(C)c1OC(=O)CCC(=O)O)CCC(C)(CCCC(C)CCCC(C)CCCC(C)C)O2 (configuration not stated) [Tocopherol succinate]	98.1	109	94.4 (inactive)	102 (inactive)
CCCNCC(O)COc1ccccc1C(=O)CCc1ccccc1.Cl [(S)-(-)-propafenone hydrochloride]	98.4	104	90.3 (inactive)	111 (inactive)
CCCSc1ccc2nc(NC(=O)OC)[nH]c2c1 [Albendazole]	61.4	9.62	149 (active)	176 (active)
O=c1cc(-c2cccc3c2Sc2ccccc2S3)oc(N2CCOCC2)c1 [ATM Kinase Inhibitor]	89.5	109	98.4 (inactive)	113 (inactive)
CCN1CCc2nc(N)oc2CC1.Cl.Cl [B-HT 933 dihydrochloride]	99.5	104	97 (inactive)	87.2 (inactive)
C[N+](C)(C)C(Cc1c[nH]c(=S)[nH]1)C(=O)[O-] [L-Ergothioneine]	107	102	101 (inactive)	100 (inactive)
COC1C(OC(=O)c2ccc(C)[nH]2)C(O)C(Oc2ccc3c(O)c(NC(=O)c4c[nH]c(C(=O)Nc5c(O)c6ccc(OC7OC(C)(C)C(OC)C(OC(=O)c8ccc(C)[nH]8)C7O)c(C)c6oc5=O)c4C)c(=O)oc3c2C)OC1(C)C (configuration not stated) [Coumermycin A1]	94.7	100	93.5 (inactive)	101 (inactive)
